A selection: hits, their analogues and other compounds. The true share with any hit is near 12%.
Shiga inhibitor: Shiga toxin inhibition; inhibition, % at 38.7 µM; Vero cells, Shiga toxin protein synthesis inhibition reporter; AID 2315; 9.2% of 290,000 active; in the data active means inhibition mostly above about 28%, no sharp cut-off; inactive means mostly below about 43%; further: 0% is about no effect
Lassa entry inh: Lassa virus entry inhibition | Lassa virus pseudotype entry inhibition, cell reporter | Potency, µM (doses to about 37.9 µM), inactives show at the highest dose activity change, negative = inhibition, usual class: inhibitors | 1.2% of 300,000 active | AID 540256; calls by dose curve; tested in HEK293 cells; further: potency means the concentration at half of the fitted maximal effect; on the % scale 0 is the no-effect control and ±100 the full control effect; nearly all actives have a fitted effect of over 50% in size
Marburg entry inh: inhibitors of Marburg virus binding or cell entry | Marburg virus pseudotyped entry inhibition, cell reporter | Potency, µM (doses to about 37.8 µM), for inactives: at the top dose activity change, negative = inhibition, usual class: inhibitors | 1.8% of 300,000 active; calls by dose curve; tested in HEK293 cells; further: potency means the concentration at half of the fitted maximal effect; on the % scale 0 is the no-effect control and ±100 the full control effect
Cycloheximide cs: counter-screen hit for Shiga toxin inhibitors, cycloheximide; cell reporter, cycloheximide protein synthesis inhibition counterscreen; max response, %; 12% of 300,000 active; in the data active means max response mostly above about 13%, no sharp cut-off; inactive means mostly below about 14%; further: read at 38.3 µM for the half of the compounds with a filed dose; 0% is about no effect
The depositor's hits bear a star; ! = a repeat was not active; [ ] = another dose, or the depositor's remark.

`O=[N+]([O-])c1ccc(O)c(-c2ccnc3cc(-c4ccccc4)nn23)c1` gave Lassa entry inh inconclusive and Marburg entry inh -15%[46.1 µM].
For COc1ccc(S(=O)(=O)NCCC(C)C)cc1C the results were Shiga inhibitor -11, Lassa entry inh -1%, Marburg entry inh 2% and Cycloheximide cs -3.
`Cn1c(C(=O)NCc2ccccc2)cc2oc3ccccc3c21` gave Shiga inhibitor 85*, Lassa entry inh inconclusive, Marburg entry inh 2.6µM* and Cycloheximide cs 46*.
CC(C)(C)C(=O)/C(=C\c1ccc([N+](=O)[O-])cc1)n1cncn1 was read as Shiga inhibitor -20 and Cycloheximide cs -11.
Screening COc1ccc(N=CC2=C(O)c3ccccc3C2=O)c(OC)c1 returned Shiga inhibitor 48, Lassa entry inh 2.5µM*, Marburg entry inh inconclusive and Cycloheximide cs 26*.
N=C1C(c2ccccc2)=C(O)CN1CCO was read as Shiga inhibitor -6, Lassa entry inh 9%, Marburg entry inh 20% and Cycloheximide cs 1.
For CCC(C)N1C(=O)S/C(=C/c2ccc3c(c2)n(C)c(=O)n3C)C1=O (centres undefined) the results were Shiga inhibitor 69, Lassa entry inh inconclusive, Marburg entry inh -29%[46.1 µM] and Cycloheximide cs 30*.
Screening CCn1c(SCC(=O)Nc2nccs2)nnc1-c1ccccc1 returned Shiga inhibitor 14, Lassa entry inh -17%, Marburg entry inh 29% and Cycloheximide cs -3.
`Cc1cc(C)nc(/N=C(\N)Nc2ccc(OCCC(C)C)cc2)n1` gave Shiga inhibitor -7, Lassa entry inh -19%, Marburg entry inh inconclusive and Cycloheximide cs 0.
For CCOc1ccc2c(c1)c(N=Nc1cccc(C(=O)O)c1)c(O)n2C the results were Shiga inhibitor 62*, Lassa entry inh inconclusive, Marburg entry inh inconclusive and Cycloheximide cs 58*.
Screening COc1ccc(NC(=O)c2cc(S(=O)(=O)N3CCCCC3)c[nH]2)c(OC)c1 returned Shiga inhibitor 11 and Cycloheximide cs 1.
COc1cc(/C=C2\C(=O)N(CCC#N)N=C2C)ccc1OCC(=O)Nc1ccccc1 was read as Shiga inhibitor 66*, Lassa entry inh 5%, Marburg entry inh inconclusive and Cycloheximide cs 63*.
`O=C(NN=C(Cc1ccccc1)Cc1ccccc1)c1ccccc1O` gave Shiga inhibitor 18, Lassa entry inh 7%[46.1 µM], Marburg entry inh inconclusive and Cycloheximide cs 11.
Clc1ccccc1CNc1ncnc2nc[nH]c12 was read as Shiga inhibitor 11, Lassa entry inh 4%, Marburg entry inh -10% and Cycloheximide cs 4.
`CC(C)C(=O)N=c1sc2cc(F)cc(F)c2n1C` gave Shiga inhibitor 9 and Cycloheximide cs -1.
COc1ccc(CCNC(=O)c2ccc(N(C)S(=O)(=O)c3ccc(C)cc3)cc2)cc1 was read as Shiga inhibitor -3, Lassa entry inh inconclusive, Marburg entry inh -22%[46.1 µM] and Cycloheximide cs -3.
`O=C(Nc1ccc(Cl)cc1)C1C2CCCCC21` (centres undefined) gave Shiga inhibitor 67* and Cycloheximide cs 48*.
Fc1ccc(CNC(=S)Nc2ccc(Cl)cc2Cl)cc1 was read as Shiga inhibitor 11, Lassa entry inh inconclusive, Marburg entry inh -7% and Cycloheximide cs 11.
Screening O=C(c1ccc(-c2ccccc2)cc1)N1CCN(c2ccccn2)CC1 returned Shiga inhibitor -3, Lassa entry inh -18%[46.1 µM], Marburg entry inh inconclusive and Cycloheximide cs -3.
Cc1ccccc1-n1c(-c2csc3ccccc23)n[nH]c1=S was read as Shiga inhibitor 13, Lassa entry inh -2%, Marburg entry inh -19% and Cycloheximide cs 0.
C/C(CCC1CC(C)OC1=O)=N/Nc1nc(-c2ccccc2)cs1 (centres undefined) was read as Shiga inhibitor 44*, Lassa entry inh 1%, Marburg entry inh -8% and Cycloheximide cs 22*.
Screening COCCNC(=O)C(c1ccc(F)cc1)N(C(=O)CCC(=O)Nc1ccccn1)C1CCCCC1 (centres undefined) returned Shiga inhibitor -6, Lassa entry inh 19%, Marburg entry inh 1%[46.1 µM] and Cycloheximide cs -6.
Screening COc1cccc(-c2nnc(-c3ccccc3[N+](=O)[O-])o2)c1 returned Shiga inhibitor 93*, Lassa entry inh 13%, Marburg entry inh inconclusive and Cycloheximide cs 41*.
For O=C(c1cc2ccccc2o1)c1cccs1 the results were Shiga inhibitor 82*, Lassa entry inh -17%, Marburg entry inh -17% and Cycloheximide cs 50*.
COC(=O)C(C)Sc1nnc2cc(C)c3cc(C)cc(C)c3n12 (centres undefined) was read as Lassa entry inh 10%[46.1 µM] and Marburg entry inh 5%[46.1 µM].
For CCCCCCC(=O)N/N=C(\C)Cc1ccccc1 the results were Shiga inhibitor -11, Lassa entry inh -11%, Marburg entry inh 1% and Cycloheximide cs -4.
Screening CCc1ccc(CNC(=O)C(=O)NCC2CCCO2)cc1 (centres undefined) returned Shiga inhibitor 16, Lassa entry inh 37%[46.1 µM], Marburg entry inh -14%[46.1 µM] and Cycloheximide cs 1.
For COc1ccc(NC(=O)CNC(=O)C2CCCCC2)cc1 the results were Shiga inhibitor 20 and Cycloheximide cs 22*.
CCN1CCN(c2cc(C)c3cc(NC(=O)c4ccccc4F)ccc3n2)CC1 was read as Shiga inhibitor 21, Lassa entry inh inconclusive, Marburg entry inh inconclusive and Cycloheximide cs 14.
`CCOC(=O)c1c(C)oc2c1c(C(c1ccccc1)N1CCOCC1)c(O)c1ccccc12` (centres undefined) gave Shiga inhibitor 141*, Lassa entry inh 23µM*, Marburg entry inh inconclusive and Cycloheximide cs 71*.
CCN(c1ccc(N=Cc2c(O)n(Cc3ccc(OC)cc3)c(=O)c3ccccc23)cc1)C(C)C was read as Shiga inhibitor 53, Lassa entry inh 13%, Marburg entry inh -4%[46.1 µM] and Cycloheximide cs 25.
COc1cccc(NC(=O)Cn2c(=O)n(CC3CCCO3)c(=O)c3ccccc32)c1 (centres undefined) was read as Shiga inhibitor -3, Lassa entry inh 8%, Marburg entry inh 18% and Cycloheximide cs -6.
`C/C(=C\C(=O)Nc1cc(C)on1)c1ccccc1` gave Shiga inhibitor 57*, Lassa entry inh 1%, Marburg entry inh 14% and Cycloheximide cs 37*.
`CC(CN1CCCCC1)OC(=O)c1ccc2c(c1)OCCO2` (centres undefined) gave Shiga inhibitor 70*, Lassa entry inh 4%, Marburg entry inh 10%[46.1 µM] and Cycloheximide cs 43*.
Screening CCN1C(=O)NC(=O)/C(=C\c2ccc(N3CCOCC3)cc2OC)C1=O returned Shiga inhibitor 56*, Marburg entry inh 3% and Cycloheximide cs 67*.
`CCCSCCCNC(=O)Cn1c(-c2cccs2)cc2ccccc21` gave Lassa entry inh 1%[46.1 µM].
`O=C(Nc1ccc(Cl)cn1)c1ccc2ccccc2n1` gave Shiga inhibitor 10, Lassa entry inh inconclusive, Marburg entry inh inconclusive and Cycloheximide cs 17.
For Cc1cc(Cl)ccc1C(=O)C1CCCN(C(=O)c2ccoc2)C1 (centres undefined) the results were Shiga inhibitor -9, Lassa entry inh inconclusive, Marburg entry inh 3%[46.1 µM] and Cycloheximide cs 0.
Cn1c(-c2ccccc2)cnc1NCc1cc2c(cc1[N+](=O)[O-])OCO2 was read as Shiga inhibitor 60*, Lassa entry inh inconclusive, Marburg entry inh inconclusive and Cycloheximide cs 53*.
